We go through eight compounds from PubChem BioAssay (Tox21).

The nature of assay [1]: Nuclear factor erythroid 2-related factor 2/antioxidant responsive element (Nrf2/ARE) small molecule agonists: qHTS cell viability counter screen in human keratinocytes (AID 1919968; active = well fitted curve in the direction sought with a large enough effect in the repeat runs; an effect the other way counts as inactive or inconclusive; note: nearly all actives have a fitted effect of over 55% in size). A digest of the protocol:
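Stably transfected HaCaT (KeratinoSens), 1,500/well. Test agents in DMSO were applied for 23 h, 37 C/5% CO2. CellTiter-Fluor was incubated 1 h before the fluorescence read.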
(In qHTS, concentration-response curves come from the screen itself.)

Assay [2] can be described thus: Nuclear factor erythroid 2-related factor 2/antioxidant responsive element (Nrf2/ARE) small molecule agonists: luciferase reporter gene qHTS assay in human keratinocytes (AID 1919969). Note: nearly all actives have a fitted effect of over 35% in size. Note: potency is the fitted concentration of half-maximal effect. On the technique in general: In a reporter assay the amount or activity of a reporter protein is the signal.
The target in assay [3] is Gonadotropin-releasing hormone receptor (Homo sapiens) (UniProt P30968). Briefly: Human gonadotropin-releasing hormone receptor (GnRHR) small molecule agonists, calcium flux assay in GnRHR-HEK293 cells (AID 1920063). Note: nearly all actives have a fitted effect of over 35% in size. A digest of the protocol:
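Stable human GnRHR HEK293 line. 18 h plating, then calcium dye for 1 h at 37 C. Agonist-mode compound addition from DMSO stocks; fluorescence monitored 3 min.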
In general terms: Calcium assays in cells follow changes in intracellular calcium, usually with a dye or a luminescent sensor.

Assay [4] concerns the target KiSS-1 receptor (Homo sapiens) (UniProt Q969F8). Nature of the assay: Human kisspeptin (KISS1R) small molecule agonists, calcium flux assay in KISS1R-HEK293 cells (AID 1920064; active = well fitted curve in the direction sought with a large enough effect in the repeat runs; an effect the other way counts as inactive or inconclusive). A digest of the protocol: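 After overnight (18 h) culture at 37 C/5% CO2, human KISS1R-HEK293 cells received calcium dye for 1 h, then test compound; emission at 540 nm (excitation 480 nm) was tracked for 3 min.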

Assay [5] is described as follows: G protein-coupled receptor (GPCR) small molecule agonists, calcium flux assay: HEK293 wild type cell line counter screen (AID 1920065). The method, boiled down:
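Following 18 h incubation at 37 C/5% CO2, plates got calcium dye for 1 h; compounds, ATP or DMSO were then pinned in and fluorescence followed kinetically (480/540 nm).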

Assay [6] can be described thus: p53 small molecule agonists, cell-based qHTS assay with rat liver microsomes (AID 1963578). The method, boiled down:
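Read-out is beta-lactamase reporter fluorescence (LiveBLAzer, 2 h, room temperature, dark) in p53RE-bla cells treated 16 h at 37 C with compound, rat liver microsomes and NADPH, both 0.5 mg/mL final.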

The nature of assay [7]: p53 small molecule agonists, cell-based qHTS assay with human liver microsomes: qHTS cell viability counter screen (AID 1963579). Note: nearly all actives have a fitted effect of over 45% in size. A digest of the protocol: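 Cells carrying the p53 response-element beta-lactamase reporter are treated for 16 h at 37 C with test compounds in the presence of human liver microsomes and NADPH (both 0.5 mg/mL final); ATP-based CellTiter-Glo luminescence then reports viability.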

Assay [8] is described as follows: p53 small molecule agonists, cell-based qHTS assay with rat liver microsomes: qHTS cell viability counter screen (AID 1963580). Note: nearly all actives have a fitted effect of over 45% in size. The method, boiled down: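 Luminescent ATP readout (CellTiter-Glo, 30 min at room temperature) reports viability of p53RE-bla HCT-116 cells after 16 h at 37 C with test compounds under metabolic activation by rat liver microsomes and NADPH at 0.5 mg/mL final each.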

Assay [9] is described as follows: p53 small molecule agonists, cell-based qHTS assay: qHTS cell viability counter screen (AID 1963581). Note: nearly all actives have a fitted effect of over 45% in size. A digest of the protocol:
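qHTS counter screen: 16 h compound exposure at 37 C of p53RE-bla HCT-116 cells (4,000 per well, seeded 5 h prior), cell viability by ATP luminescence.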

Assay [10] in a line: p53 small molecule agonists, cell-based qHTS assay (AID 1963582; active = well fitted activation curve with a large enough effect in the signal ratio in the repeat runs, not every such curve was filed as active; the % refers to the signal ratio). A digest of the protocol:
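Measured: fluorescence from cleaved LiveBLAzer substrate. System: p53RE-bla cells, 16 h compound treatment at 37 C, 2 h substrate step at room temperature.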

For assay [11], the target named is Muscarinic acetylcholine receptor M1 (Homo sapiens) (UniProt P11229). Nature of the assay: Cholinergic receptor muscarinic 1 (CHRM1) small molecule antagonists, cell-based qHTS assay (AID 1963588). Note: nearly all actives have a fitted effect of over 40% in size. Note: potency is the fitted concentration of half-maximal effect. A digest of the protocol: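 Compounds were tested at 15 concentrations in three independent runs. Dye-loaded CHRM1-CHO cells were exposed 5 min at room temperature before stimulation by acetylcholine added at 50nM. Intracellular calcium was read kinetically on FDSS for 3 min.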
Muscarinic acetylcholine receptor M1 (Homo sapiens), sequence (P11229 whole entry, looked up): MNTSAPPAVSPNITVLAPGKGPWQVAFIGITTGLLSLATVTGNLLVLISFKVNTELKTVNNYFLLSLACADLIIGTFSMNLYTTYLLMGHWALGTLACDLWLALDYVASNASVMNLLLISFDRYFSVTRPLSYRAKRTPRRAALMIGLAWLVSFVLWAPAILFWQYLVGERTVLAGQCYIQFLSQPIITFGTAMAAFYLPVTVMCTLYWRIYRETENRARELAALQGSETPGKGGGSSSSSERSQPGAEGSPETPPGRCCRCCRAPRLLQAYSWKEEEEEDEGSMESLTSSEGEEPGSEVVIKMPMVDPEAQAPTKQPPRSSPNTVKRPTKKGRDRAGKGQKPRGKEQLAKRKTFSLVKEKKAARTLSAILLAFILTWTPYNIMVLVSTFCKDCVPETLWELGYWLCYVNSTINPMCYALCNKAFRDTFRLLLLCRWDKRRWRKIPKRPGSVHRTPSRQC

Assay [12] shares this target. Nature of the assay: Cholinergic receptor muscarinic 1 (CHRM1) small molecule agonists, cell-based qHTS assay (AID 1963589). Note: nearly all actives have a fitted effect of over 35% in size. A digest of the protocol: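 Kinetic fluorescence (1 s intervals) of calcium-sensitive dye in human M1 CHO cells after compound addition; cells pre-incubated 18 h at 37 C/5% CO2 and dye-loaded 1 h.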
Assay [13] is described as follows: cAMP Responsive Elements (CRE) small molecule agonists, cell-based qHTS assay (AID 1963590). A digest of the protocol:
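Test agents in DMSO were incubated 3 h at 37 C/5% CO2 with CRE-bla HEK 293T cells seeded 18 h earlier; LiveBLAzer B/G FRET substrate was added and read after 2 h at room temperature.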

Assay [14] in a line: cAMP Responsive Elements (CRE) small molecule antagonists, cell-based qHTS assay (AID 1963591; active = well fitted inhibition curve with a large enough effect in the signal ratio in the repeat runs, not every such curve was filed as active; the % refers to the signal ratio). The method, boiled down: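 Reporter line CRE-bla HEK 293T in dialyzed-FBS DMEM; cells preincubated 18 h, treated 3 h with compound plus NKH477 (0.25 uM final); LiveBLAzer FRET, 2 h RT.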
In assay [15] the target is Beta-2 adrenergic receptor (Homo sapiens) (UniProt P07550). Nature of the assay: Adrenergic beta2 receptor (ADRB2) small molecule antagonists, cell-based qHTS assay (AID 1963592). Note: series mostly up to about 92 µM; nearly all actives have a fitted effect of over 50% in size. A digest of the protocol:
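Assay format: CHO-ADRB2 cells, 18-20hr seeding at 37C/5% CO2, then compound plus 1nM isoproterenol agonist mix for 0.5hr RT. Homogeneous time-resolved fluorescence cAMP detection after 1hr, expressed as 665/615 nm ratio.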

Assay [16] has the same target. Nature of the assay: Adrenergic beta2 receptor (ADRB2) small molecule agonists, cell-based qHTS assay (AID 1963593).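 Note: CHO cells stably overexpressing human ADRB2.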 A digest of the protocol: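 CHO cells stably over-expressing ADRB2 were plated overnight at 37C, then dosed with compounds plus a stimulation mix containing 100uM IBMX and 25uM Ro-20-1724 for 0.5hr at room temperature. cAMP was measured by HTRF competition, 1hr.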

The target of assay [17] is D(2) dopamine receptor (Homo sapiens) (UniProt P14416). Nature of the assay: Dopamine D2 receptor (DRD2) small molecule agonists, cell-based qHTS assay (AID 1963594). Note: nearly all actives have a fitted effect of over 35% in size. A digest of the protocol: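 HEK293 cells stably expressing DRD2 were cultured 24 h at 37 C, then given Ro20-1724 (0.1 mM final) and compounds for 10 min at room temperature. NKH477 (200nM) was then added for 30 min. cAMP was read by HTRF.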
D(2) dopamine receptor (Homo sapiens), sequence (P14416 whole entry, looked up): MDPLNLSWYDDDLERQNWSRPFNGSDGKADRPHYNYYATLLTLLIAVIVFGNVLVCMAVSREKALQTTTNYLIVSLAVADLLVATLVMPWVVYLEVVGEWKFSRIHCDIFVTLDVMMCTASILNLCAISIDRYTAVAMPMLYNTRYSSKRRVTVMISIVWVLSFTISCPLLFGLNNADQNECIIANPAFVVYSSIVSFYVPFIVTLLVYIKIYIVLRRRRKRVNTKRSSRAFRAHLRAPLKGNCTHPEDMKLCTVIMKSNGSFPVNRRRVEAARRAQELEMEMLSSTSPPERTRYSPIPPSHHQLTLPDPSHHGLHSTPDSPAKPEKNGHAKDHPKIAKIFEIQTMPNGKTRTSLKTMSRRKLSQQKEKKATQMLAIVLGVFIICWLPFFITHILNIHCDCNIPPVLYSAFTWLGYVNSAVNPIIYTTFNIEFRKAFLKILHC

Assay [18] has the same target. Briefly: Dopamine D2 receptor (DRD2) small molecule antagonists, cell-based qHTS assay (AID 1963595; active = well fitted inhibition curve with a large enough effect in the signal ratio in the repeat runs, with a control signal flat; the % refers to the signal ratio). A digest of the protocol:
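Stable D2 receptor HEK293 line, 24 h after seeding. Compound preincubated 10 min, then quinpirole (12 nM) with forskolin analogue NKH477 (200 nM), 30 min, room temperature. Detection by time-resolved FRET of cAMP.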

For assay [19], the target named is 5-hydroxytryptamine receptor 2A (Homo sapiens) (UniProt P28223). Briefly: 5-hydroxytryptamine receptor 2A (HTR2A) small molecule agonists, cell-based qHTS assay (AID 1963587). Note: nearly all actives have a fitted effect of over 30% in size. A digest of the protocol: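 HTR2A-CHO cells, plated 18 h at 37 C/5% CO2, dye-loaded 1 h at 37 C; compounds in DMSO added by pin tool (agonist mode). Intracellular calcium flux read as kinetic fluorescence on FDSS over 2 min at 1 s intervals.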
5-hydroxytryptamine receptor 2A (Homo sapiens), sequence (P28223 whole entry, looked up): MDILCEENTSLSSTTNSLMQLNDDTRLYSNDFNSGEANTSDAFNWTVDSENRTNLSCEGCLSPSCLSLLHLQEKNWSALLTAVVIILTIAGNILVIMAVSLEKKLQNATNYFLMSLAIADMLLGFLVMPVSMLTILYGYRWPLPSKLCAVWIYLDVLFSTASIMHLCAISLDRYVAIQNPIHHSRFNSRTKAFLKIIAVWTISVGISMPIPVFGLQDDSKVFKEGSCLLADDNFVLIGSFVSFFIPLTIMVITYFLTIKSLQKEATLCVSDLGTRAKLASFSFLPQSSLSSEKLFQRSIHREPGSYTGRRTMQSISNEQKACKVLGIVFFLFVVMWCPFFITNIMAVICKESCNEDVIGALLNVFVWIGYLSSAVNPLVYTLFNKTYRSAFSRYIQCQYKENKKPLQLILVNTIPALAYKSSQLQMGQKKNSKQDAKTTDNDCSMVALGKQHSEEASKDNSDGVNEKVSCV

Assay [20] shares this target. Nature of the assay: 5-hydroxytryptamine receptor 2A (HTR2A) small molecule antagonists, cell-based qHTS assay (AID 1963586). Note: nearly all actives have a fitted effect of over 45% in size. The method, boiled down: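 CHO cells stably expressing human HTR2A were plated for 18 h at 37 C, then loaded with calcium dye for 1 h. Compounds were preincubated 5 min at room temperature before DOI (4 nM solution) was added. Kinetic fluorescence was read for 3 min.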

SMILES strings stand for the structures. A number with no mark means an inactive call. Records with an inconclusive call do not appear. Calls of active or inactive are those of the source. Unless noted, calls come from the whole dose curve.

Gonadotropin-releasing hormone receptor (Homo sapiens), sequence (P30968 whole entry, looked up): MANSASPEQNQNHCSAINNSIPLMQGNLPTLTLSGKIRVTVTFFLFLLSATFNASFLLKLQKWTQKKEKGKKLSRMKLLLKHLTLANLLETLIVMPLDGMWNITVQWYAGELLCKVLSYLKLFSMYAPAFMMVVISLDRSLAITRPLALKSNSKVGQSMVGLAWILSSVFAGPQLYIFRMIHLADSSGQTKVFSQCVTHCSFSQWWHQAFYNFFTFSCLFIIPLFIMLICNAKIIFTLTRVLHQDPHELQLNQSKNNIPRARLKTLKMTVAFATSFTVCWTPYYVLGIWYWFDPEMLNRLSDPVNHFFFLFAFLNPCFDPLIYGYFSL
Beta-2 adrenergic receptor (Homo sapiens), sequence (P07550 whole entry, looked up): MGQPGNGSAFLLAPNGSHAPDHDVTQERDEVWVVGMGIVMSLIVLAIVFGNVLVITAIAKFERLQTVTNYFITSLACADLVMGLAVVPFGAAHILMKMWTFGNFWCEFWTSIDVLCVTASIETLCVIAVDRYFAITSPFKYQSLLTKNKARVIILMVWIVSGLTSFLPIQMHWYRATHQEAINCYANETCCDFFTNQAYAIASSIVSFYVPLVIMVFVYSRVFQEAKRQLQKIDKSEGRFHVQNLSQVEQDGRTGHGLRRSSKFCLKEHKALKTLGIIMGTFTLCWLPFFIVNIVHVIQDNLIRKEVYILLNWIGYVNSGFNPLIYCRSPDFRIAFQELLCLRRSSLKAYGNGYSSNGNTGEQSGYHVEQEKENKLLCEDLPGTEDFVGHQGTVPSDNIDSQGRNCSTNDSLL
KiSS-1 receptor (Homo sapiens), sequence (Q969F8 whole entry, looked up): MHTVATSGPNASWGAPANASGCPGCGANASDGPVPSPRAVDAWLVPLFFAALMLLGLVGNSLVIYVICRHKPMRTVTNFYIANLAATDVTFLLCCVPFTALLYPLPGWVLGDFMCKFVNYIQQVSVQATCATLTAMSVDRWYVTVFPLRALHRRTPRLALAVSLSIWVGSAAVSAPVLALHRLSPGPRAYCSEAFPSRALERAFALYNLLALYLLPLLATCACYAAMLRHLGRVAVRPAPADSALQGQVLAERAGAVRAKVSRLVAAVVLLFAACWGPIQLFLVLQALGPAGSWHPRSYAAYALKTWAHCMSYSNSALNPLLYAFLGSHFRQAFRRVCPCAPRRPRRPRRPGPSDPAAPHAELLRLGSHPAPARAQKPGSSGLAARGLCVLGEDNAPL

`OC[C@H]1O[C@@H](O[C@@H]2[C@@H](CO)O[C@](O)(CO)[C@H]2O)[C@H](O)[C@@H](O)[C@H]1O`: the Potency entry in assay [1], in [2], in [3], in assay [6], in assay [7] and in assay [8] was “inactive” in each case. Also, the Potency entry in [9], in [10], in assay [11], in assay [12], in [13] and in assay [14] was “inactive” each time. In addition, the Potency entry in assay [15], in assay [16], in [17] and in [18] was “inactive” throughout. The outcome in assay [4] and in assay [5] was inactive.

As to `C1COC(NC(C2CC2)C2CC2)=N1`, the Potency entry in [1], in assay [2], in assay [3], in assay [6], in assay [7] and in assay [8] was “inactive” each time. The Potency entry in assay [9], in [10], in assay [19], in assay [11], in [12] and in assay [13] was “inactive” each time. In addition, the Potency result in assay [15], in [16], in assay [17] and in [18] was “inactive” in each case. The outcome in assay [4] and in assay [5] was inactive.

With `COS(=O)(=O)C(F)(F)F`, the Potency result in assay [1], in assay [3], in [9], in assay [20], in [19] and in assay [12] was “inactive” in each case. The Potency result in assay [13], in [14], in assay [15] and in assay [17] was “inactive” throughout. Besides, the Potency in assay [2] is 71.7 µM (active). Also, the outcome in [4] and in assay [5] was inactive.

On to `Cc1nccn1CC1CCc2c(c3ccccc3n2C)C1=O` (stereo unspecified), for which the Potency result in assay [1], in [2], in assay [3], in assay [6], in [7] and in assay [8] was “inactive” throughout. Moreover, the Potency entry in assay [9], in [10], in assay [13], in assay [14], in [15] and in assay [16] was “inactive” throughout. The Potency entry in [17] was “inactive”. Moreover, the result in assay [4] and in assay [5] was inactive.

As for `Cc1cc(S(=O)(=O)O)c(N)cc1Cl`, the Potency result in [1], in assay [2], in assay [3], in assay [6], in assay [7] and in assay [8] was “inactive” throughout. For the same compound, the Potency result in assay [9], in [10], in [20], in assay [19], in [12] and in assay [13] was “inactive” in each case. Further, the Potency result in assay [14], in assay [15], in assay [17] and in assay [18] was “inactive” throughout. For the same compound, the result in assay [4] and in assay [5] was inactive.

As for `CC1CCc2c(N3CCC(O)CC3)c(F)cc3c(=O)c(C(=O)O)cn1c23` (stereo unspecified), the Potency entry in assay [1], in assay [2], in [3], in [6], in [7] and in [8] was “inactive” in each case. Moreover, the Potency entry in assay [9], in assay [10], in [20], in assay [11], in assay [12] and in assay [15] was “inactive” each time. The Potency entry in assay [17] is “inactive”. Moreover, the result in [4] and in assay [5] was inactive.

As for `CC(C)c1ccc2sc3ccccc3c(=O)c2c1`, the Potency result in assay [1], in assay [3], in assay [9], in assay [10], in [20] and in assay [19] was “inactive” in each case. In addition, the Potency entry in assay [12], in assay [15] and in assay [17] was “inactive” each time. In assay [2], the Potency was 68.6 µM (active). Besides, the result in assay [4] and in assay [5] was inactive.

In the case of `O=C(OC1C[C@H]2CC[C@@H](C1)[N+]21CCCC1)C(O)(c1ccccc1)c1ccccc1` (stereo partly specified), the Potency entry in assay [1], in [2], in assay [3], in assay [8], in assay [9] and in [10] was “inactive” throughout. Further, the Potency entry in [19], in assay [12], in assay [13], in assay [14], in assay [15] and in assay [16] was “inactive” throughout. The Potency entry in assay [17] and in assay [18] was “inactive” in each case. The outcome in assay [4] and in assay [5] was inactive. In addition, the Potency in assay [11] is 0.0015 µM (active).
